From PubChem BioAssay AID1578 (Sanford-Burnham Center for Chemical Genomics, 2009) come the findings set out here.

Each structure is given as a SMILES string. Screen size: about 290,000 compounds; about 3,000 (1%) were called active. The sample as a whole holds a higher share of actives than the screen did. Values without a mark were called inactive. Cut-off read from the data, not from the text of the source: active = inhibition mostly above about 36% (no sharp cut-off); inactive = mostly below about 34%.

The assay in a line: NOD1 signaling inhibitors, primary screen, cell-based, luminescence, uHTS (AID 1578).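 Note: HEK-293T reporter cells stimulated with the NOD1 agonist gamma-tri-DAP.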 Particulars: NOD1-driven NF-kB luciferase reporter cells, at 4 µM, stronger effect = higher value.
`CC1CCCN(c2nc3ccccc3nc2C(C#N)S(=O)(=O)c2cccs2)C1` (stereo not drawn): the inhibition was 13.4%.
For `COCCNC(=O)[C@@]1(C)C=C[C@@H](Cc2ccccc2)N1C(=O)c1ccccc1`, the inhibition was -45.4%.
As for `Cc1cc(C(=O)CSc2nnc(-c3ccco3)o2)c(C)n1Cc1ccco1`, the figure is 3.1%.
Regarding `O/N=C/c1ccccc1Oc1ccc(Cl)cc1`, the inhibition was 72.6% (active).
On to `COc1ccc2cc(CCl)c(Cl)nc2c1`, for which the inhibition was 70.1% (active).
Turning to `C#CCn1cc(/C=N/NC(=O)c2cc3ccccc3o2)c2ccccc21`, the inhibition was -7.9%.
`O=C(CC1S/C(=N/N=C/c2cccnc2)NC1=O)Nc1ccccc1` (stereo not drawn): the inhibition is -13.1%.
On to `COc1ccccc1N(C(=O)c1snc(C(N)=O)c1N)C(C(=O)NC1CCCC1)c1ccc(N(C)C)cc1` (stereo not drawn), for which the inhibition is -3%.
As for `N#C/C(=C(/O)COC(=O)CCc1ccc(S(=O)(=O)N2CCOCC2)cc1)c1nc2ccccc2[nH]1`, the inhibition is 93.4% (active).
`O=c1cc(C(F)(F)F)oc2c1ccc1ccccc12`: the inhibition is -3.4%.
Consider `O=C1[C@H]2[C@@H](c3ccc(Cl)cc3)N3C(=O)N(c4cccc(Br)c4)C(=O)[C@@]3(Cc3ccc(Cl)cc3)[C@H]2C(=O)N1C1CCCCC1`, for which the inhibition was 45.6% (active).
For the compound `O=C(CNC(=O)c1ccco1)NCCCc1ccccc1`, the inhibition is 17.4%.
As for `O=C(O)c1ccc(C(=O)C(=O)c2ccccc2)cc1`, the inhibition is -2.3%.
With `CCCCNS(=O)(=O)c1ccc2nc(SCC(=O)Nc3sccc3C#N)[nH]c2c1`, the inhibition was 65.5% (active).
Consider `N#CC(c1nc2ccccc2nc1N1CCCCC1)S(=O)(=O)c1ccc(Cl)cc1` (stereo not drawn), for which the inhibition was 88.1% (active).
In the case of `Cc1ccc(C(C)C)c(OCCNC(=O)c2cncc(Br)c2)c1`, the inhibition was 16.6%.
As to `COc1ccc(C(CC(=O)c2ccc(C)cc2)C(C#N)C#N)cc1OC` (stereo not drawn), the inhibition was 80.7% (active).
Consider `Cc1ccccc1C(=O)N1CCC(C(N)=O)CC1`, for which the inhibition was 24.1%.
Turning to `COc1ccc(C(=O)NCc2nnc(SCC(=O)N3CCCCC3)o2)cc1OC`, the inhibition is 8.1%.
As to `COc1cccc(C(=O)NCCNC(=O)c2ccc(C)nc2)c1`, the inhibition was -6.6%.
`N#CC1(c2ccccc2)CCCN1C(=O)c1ccc(Br)cc1` (stereo not drawn): the inhibition is -11.6%.
`CCOP(=O)(OCC)C(NC(C)=O)C(=O)c1ccccc1` (stereo not drawn): the inhibition is -30.2%.
The same measure for `COc1cccc(NC(=O)Nc2nc(SC(C)(C)C)ns2)c1`: 40.2%; for `CC(Sc1nc(-c2ccccc2)cc(C(F)(F)F)n1)C(=O)N1CCC(C(N)=O)CC1` (stereo not drawn): 62.8% (active).
The same measure for `COc1ccc(NS(=O)(=O)c2cccc(C(=O)OCC(=O)NC3CC3)c2)cc1`: 7.3%; for `Cn1ncc(N2CCN(C(=O)c3ccc(Cl)cc3)CC2)c(Cl)c1=O`: -21.9%; for `CCN=C1NN=C(c2cc(C)n(CCc3ccccc3)c2C)CS1`: -15%.
As for `Nc1ncc2c(n1)-c1cc(Cl)ccc1SC2`, the figure is -6.1%; as for `CN=C1SC(CC(=O)Nc2ccccc2F)C(=O)N1/N=C/c1ccc(O)c(OC)c1` (stereo not drawn), 47.1% (active).
For the compound `CC(C)(C)OC(=O)N1CCC(CC2CC(c3cccc(Br)c3)=NO2)(C(=O)NCC2CCCCC2)CC1` (stereo not drawn), the inhibition was -0.4%.
For `COc1ccc(S(=O)(=O)C(C#N)c2nc3ccccc3nc2N2CCCC(C)C2)cc1` (stereo not drawn), the inhibition is -10.7%.
With `Cc1cc(C(=O)COC(=O)c2ccc(O)cc2)c(C)n1CC1COc2ccccc2O1` (stereo not drawn), the inhibition is -9.9%.
As for `CC1=NN(c2ccccc2)C(=O)/C1=C/C=C/c1ccccc1`, the figure is 31.6%; as for `CNC(=S)NNC(=O)c1sc2cc(C(F)(F)F)cnc2c1-c1ccccn1`, -34.8%; as for `COc1ccc(Cc2n[nH]c(=S)n2Cc2ccccc2)cc1Cl`, 44.7% (active).
Regarding `CCN1/C(=C/C(C)=O)Sc2ccc(OC)cc21`, the inhibition is 53% (active).
As for `CCOc1ccc(NS(=O)(=O)c2ccc(NS(=O)(=O)c3cccs3)cc2)cc1`, the figure is -17.3%; as for `CCN(CC)CCNC(=O)CS(=O)Cc1nc(-c2ccc(C)cc2)oc1C` (stereo not drawn), 13.6%; as for `COCCn1c(C)cc(C(=O)COC(=O)c2ccc(Br)o2)c1C`, -30.4%.
On to `O=C(c1cc2ccccc2oc1=O)N(c1ccccc1)C1C=CS(=O)(=O)C1` (stereo not drawn), for which the inhibition was 5.4%.
Consider `Cc1noc(C)c1CSc1cc(C)c2ccccc2n1`, for which the inhibition is -32.2%.
Take `COc1ccc(C(CCN(Cc2ccc(OC)c(OC)c2)C(C)=O)c2ccccc2)cc1` (stereo not drawn): the inhibition is 14.5%.
Consider `CC(=O)C(C)n1c(CN2CCN(C(=O)c3ccco3)CC2)nc2c1c(=O)n(C)c(=O)n2C` (stereo not drawn), for which the inhibition was -0.4%.
As for `Cc1oc2c(c(C)cc3oc(=O)c(CC(=O)N[C@@H](CC(C)C)C(=O)O)c(C)c32)c1C`, the figure is -2.2%; as for `COc1ccc(/C=N/NC(=O)C2C3CCCCC32C)cc1OC` (stereo not drawn), 47.1% (active).
With `C=CCn1cc(C(=O)OCC)c(=O)c2cc(F)c(F)cc21`, the inhibition is 2.3%.
As to `Cn1nc([N+](=O)[O-])c(C(C#N)c2nc3ccccc3n2C)c(Cl)c1=O` (stereo not drawn), the inhibition is 23.7%.
The same measure for `Cc1ccccc1C(=O)N/N=C/c1ccc([N+](=O)[O-])s1`: 11%.
Regarding `COc1ccccc1NC(=O)c1sc2ncn(Cc3ccc(C)cc3)c(=O)c2c1C`, the inhibition was -43.8%.
In the case of `O=C(N/N=C/c1ccc(OC(=O)c2cccc(F)c2)cc1)c1cccnc1`, the inhibition is -21%.
On to `Cc1ccccc1-c1nc(-c2ccccn2)no1`, for which the inhibition is 11.7%.
On to `CS(=O)(=O)N(CCCC(=O)N1CCCCCC1)c1cccc(Cl)c1`, for which the inhibition is 0.2%.
Regarding `O=C(c1ccc(S(=O)(=O)Cc2cc(F)ccc2F)c([N+](=O)[O-])c1)N1CCCC1`, the inhibition was 5%.
As to `O=c1cc(C(Cl)(Cl)Cl)oc2c1ccc1ccccc12`, the inhibition is 82.3% (active).
As for `CN(C(=O)CSc1ccccc1C(=O)O)C1CCCCC1`, the inhibition was -26.5%.
As for `COc1ccc(-c2[nH]c(-c3ccc(C)cc3)nc2SCC(=O)Nc2nccs2)cc1`, the figure is -13.3%; as for `COCCn1c(C)cc(/C=C2/NC(=O)N(Cc3ccc(C)cc3)C2=O)c1C`, -2.2%; as for `O=C(CCc1[nH]c2ccccc2c1Sc1ccccc1)NCCO`, 91.3% (active).
Regarding `COc1ccc(CNc2ccc(S(N)(=O)=O)cc2)cc1`, the inhibition is 2.2%.
For `CC(C)Cc1nnc(NC(=O)CCC(=O)NC2CCCc3ccccc32)s1` (stereo not drawn), the inhibition was -25.2%.
`CC(=O)c1cccc(NC(=O)C2C(c3ccccc3)C2(Cl)Cl)c1` (stereo not drawn): the inhibition was -15.1%.
With `CCc1ccccc1NC(=O)CCc1c(C)nn(-c2ccc(N3CCOCC3)nn2)c1C`, the inhibition was 20.1%.
For `C=CCSC1=C(C#N)C(c2ccccc2Cl)C(C(=O)c2cccs2)C(O)(C(F)(F)F)N1` (stereo not drawn), the inhibition was 63.3%.
With `O=C(COC(=O)Cc1cccs1)Nc1ccc(F)c(F)c1F`, the inhibition is -10.6%.
Regarding `CCOC(=O)c1ccc(NC(=S)NCCc2ccc(F)cc2)cc1`, the inhibition is 72.6% (active).
With `CCOc1ccc(/C=N/n2c(C)nc3ccccc3c2=O)cc1`, the inhibition was -12.3%.
For the compound `Cc1ccccc1-c1nc(CS(=O)CC(=O)NC(C)CCc2ccccc2)c(C)o1` (stereo not drawn), the inhibition is 19.2%.
With `COc1cccc(CNC(=O)COc2ccc(C(=O)c3ccccc3)cc2)c1`, the inhibition is 4%.
On to `CCOC(=O)CNC(=O)c1cc(-c2ccc3c(c2)OCCO3)oc1C`, for which the inhibition is -24%.
As for `CC(C)C1Nc2ccc(C(=O)NCc3ccco3)cc2NC1=O` (stereo not drawn), the figure is -8.3%.
`O=C(CCCN1C(=O)/C(=C/c2cccs2)SC1=S)Nc1ccccn1`: the inhibition was 63.6% (active).
Turning to `O=c1c(-c2ccc(Cl)cc2)c[nH]n1-c1ccccc1`, the inhibition is -5.7%.
Consider `Cc1c(C(C)C)c(=O)n(-c2ccc(S(=O)(=O)NC3CC3)cc2)n1C`, for which the inhibition is -14.8%.
Turning to `NC1=NC(=O)C(CC(=O)Nc2ccc3c(c2)OCO3)S1` (stereo not drawn), the inhibition is -24.1%.
With `Cc1cc(Oc2ccccc2)nc(-c2ccccc2O)n1`, the inhibition was -12.6%.
Consider `COc1ccc(CN2CCSc3sccc3C2=O)cc1`, for which the inhibition is -4.1%.
As for `CCOc1ccc(N(C(=O)/C=C/C(=O)Nc2cc(C)on2)C(C(=O)NC2CCCC2)c2ccccc2C)cc1` (stereo not drawn), the inhibition was 52.5%.
`O=C(Nc1ccccc1C(=O)NCc1ccccc1)c1ccco1`: the inhibition was -14.6%.
Take `CCOC(=O)C(Cc1ccccc1)NC(=O)CNC(C)=O` (stereo not drawn): the inhibition is -11.4%.
Take `CCOC(=O)N1CCC(NC(=S)Nc2ccc3nc(N4CCN(C)CC4)cc(C)c3c2)CC1`: the inhibition is 3.9%.
Take `c1ccc(-c2cnc(-c3cccnc3)o2)cc1`: the inhibition is -16.8%.
On to `COc1cc(C(=O)NCCCc2nc3ccccc3n2Cc2cc(C)ccc2C)cc(OC)c1OC`, for which the inhibition is 68.1% (active).
`Cc1ccccc1COC(=O)c1cc([N+](=O)[O-])ccc1N1CCOCC1`: the inhibition was -37.5%.
For the compound `O=S(=O)(c1ccc(F)cc1)N1CCN(CC(O)COc2ccccc2F)CC1` (stereo not drawn), the inhibition was -0.6%.
With `CN(C(=O)CC1C(=O)NCCN1Cc1cccc(F)c1F)C1CCOCC1` (stereo not drawn), the inhibition was -24.4%.
Regarding `O=C(Nc1ccccn1)c1ccc(C(=O)Nc2ccccn2)cc1`, the inhibition is -5.1%.
As for `CN(C)C(=O)CN1C(=O)NC2(CCCc3ccccc32)C1=O` (stereo not drawn), the figure is -1.9%; as for `c1cc2c(cc1C1=NNC(=NC3CC3)SC1)OCCO2`, 96.6% (active); as for `Cc1nc(N2CCOCC2)nc(OCCN(C)C)c1[N+](=O)[O-]`, -6.3%.
For the compound `Cc1nc(SCC(=O)NCc2ccco2)c2oc3ccccc3c2n1`, the inhibition is -2.6%.
As for `COc1ccccc1N1CCN(c2ccc([N+](=O)[O-])cc2Cl)CC1`, the figure is 7.1%.
The same measure for `CCc1cc2c(=O)[nH]c(-c3ccccn3)nc2s1`: 112% (active); for `O=C(CN1C(=O)/C(=C/c2ccccc2F)Sc2ccccc21)NCCCN1CCOCC1`: -19.9%; for `Cc1ccc(-c2nc(N)sc2-c2ccccc2)cc1C`: -14%.
The same measure for `CCn1c(SCC(=O)N/N=C(\C)c2ccncc2)nnc1-c1ccc(C)cc1`: -7.3%; for `CCCNc1cc(=S)nc(N)[nH]1`: 5%.
Turning to `COc1cc(/C=N/NC(=O)CCOc2ccccc2C)cc(Br)c1O`, the inhibition is -26.7%.
`COc1ccc(N2CCN(C(=O)c3ccc(CNS(=O)(=O)c4cc(C)ccc4C)cc3)CC2)cc1`: the inhibition is -18.8%.

A word on the inhibition: it is the change of the read-out against control, counted positive when it falls.
